The source of these data is PMC11006913.

Targets include CRX (Homo sapiens, UniProt O43186 26-111, R41L); ALX1 (Homo sapiens, UniProt Q15699 118-204); HOXA4 (Homo sapiens, UniProt Q00056 201-287, W262F); ALX3 (Homo sapiens, UniProt O95076 139-225, N203S); HOXA2 (Homo sapiens, UniProt O43364 129-215); NKX2-5 (Homo sapiens, UniProt P52952 125-210).
Test in all cases: PBM; 200 nM protein, PBS
Common to all, as to conditions: dsDNA, one strand shown

The target of assay [1] is NKX3-2 (Homo sapiens, UniProt P78367 192-278, P234S).
NKX3-2 (Homo sapiens, UniProt P78367 192-278, P234S), sequence (P78367 192-278 P234S): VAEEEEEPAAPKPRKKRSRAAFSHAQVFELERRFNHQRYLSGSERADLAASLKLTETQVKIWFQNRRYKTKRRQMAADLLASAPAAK
Assay [2] deals with NKX3-2 (Homo sapiens, UniProt P78367 192-278).
NKX3-2 (Homo sapiens, UniProt P78367 192-278), sequence (P78367 192-278): as the sequence (P78367 192-278 P234S) above, with S43P counted along it

HOXA2, sequence (O43364 129-215): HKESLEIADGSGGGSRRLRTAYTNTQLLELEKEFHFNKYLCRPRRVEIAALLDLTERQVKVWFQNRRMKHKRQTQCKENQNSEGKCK
CRX, sequence (O43186 26-111 R41L): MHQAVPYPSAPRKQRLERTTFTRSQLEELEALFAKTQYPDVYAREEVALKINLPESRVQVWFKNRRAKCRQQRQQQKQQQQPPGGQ
ALX3, sequence (O95076 139-225 N203S): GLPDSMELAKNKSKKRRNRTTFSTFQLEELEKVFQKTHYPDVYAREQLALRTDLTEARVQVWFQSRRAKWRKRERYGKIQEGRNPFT
ALX1, sequence (Q15699 118-204): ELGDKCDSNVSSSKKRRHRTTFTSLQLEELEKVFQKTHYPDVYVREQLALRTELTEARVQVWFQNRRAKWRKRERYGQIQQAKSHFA
NKX2-5, sequence (P52952 125-210): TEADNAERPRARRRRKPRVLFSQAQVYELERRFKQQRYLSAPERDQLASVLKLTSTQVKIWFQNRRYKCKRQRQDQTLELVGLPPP
HOXA4, sequence (Q00056 201-287 W262F): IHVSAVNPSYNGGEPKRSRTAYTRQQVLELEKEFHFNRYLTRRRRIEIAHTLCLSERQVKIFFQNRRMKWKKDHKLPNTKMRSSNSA

In the case of CAGGTAGC, the binding signal in the assay with NKX3-2 [1] is 10.7 upbm affinity estimate (log intensity, higher = more binding, comparable within an allelic series); with NKX3-2 [2], 10.7 upbm affinity estimate (log intensity, higher = more binding, comparable within an allelic series).

In the case of AAAGTGGG, the binding signal was 12.4 upbm affinity estimate (log intensity, higher = more binding, comparable within an allelic series) in the assay with NKX3-2 [1] and 12.6 upbm affinity estimate (log intensity, higher = more binding, comparable within an allelic series) with NKX3-2 [2].

For AAGTGACG, the binding signal with NKX3-2 [1] is 11.7 upbm affinity estimate (log intensity, higher = more binding, comparable within an allelic series); in the assay with NKX3-2 [2], 11.9 upbm affinity estimate (log intensity, higher = more binding, comparable within an allelic series).

Consider CAGGGAAG, for which the binding signal with NKX3-2 [1] was 10.5 upbm affinity estimate (log intensity, higher = more binding, comparable within an allelic series); with NKX3-2 [2], 10.5 upbm affinity estimate (log intensity, higher = more binding, comparable within an allelic series).

For the sequence ACCACGGC, the binding signal with NKX3-2 [1] is 10.5 upbm affinity estimate (log intensity, higher = more binding, comparable within an allelic series); with NKX3-2 [2], 10.5 upbm affinity estimate (log intensity, higher = more binding, comparable within an allelic series).

AAAAGGGT: the binding signal is 11.5 upbm affinity estimate (log intensity, higher = more binding, comparable within an allelic series) with NKX3-2 [1] and 11.6 upbm affinity estimate (log intensity, higher = more binding, comparable within an allelic series) in the assay with NKX3-2 [2].

In the case of AGGCGCCG, the binding signal with NKX3-2 [1] was 10.5 upbm affinity estimate (log intensity, higher = more binding, comparable within an allelic series); with NKX3-2 [2], 10.5 upbm affinity estimate (log intensity, higher = more binding, comparable within an allelic series).

As for CCGCTCAG, the binding signal is 10.6 upbm affinity estimate (log intensity, higher = more binding, comparable within an allelic series) with NKX3-2 [1] and 10.6 upbm affinity estimate (log intensity, higher = more binding, comparable within an allelic series) in the assay with NKX3-2 [2].

CGACGGCC: the binding signal in the assay with NKX3-2 [1] was 10.7 upbm affinity estimate (log intensity, higher = more binding, comparable within an allelic series); with NKX3-2 [2] it was 10.6 upbm affinity estimate (log intensity, higher = more binding, comparable within an allelic series).

Consider CCTCTTAC, for which the binding signal with NKX3-2 [1] was 12.1 upbm affinity estimate (log intensity, higher = more binding, comparable within an allelic series); with NKX3-2 [2] it was 12.2 upbm affinity estimate (log intensity, higher = more binding, comparable within an allelic series).

For the sequence CAAAGAGG, the binding signal with NKX3-2 [1] was 11.9 upbm affinity estimate (log intensity, higher = more binding, comparable within an allelic series); with NKX3-2 [2] it was 12 upbm affinity estimate (log intensity, higher = more binding, comparable within an allelic series).

ACACACCG: the binding signal in the assay with NKX3-2 [1] was 10.6 upbm affinity estimate (log intensity, higher = more binding, comparable within an allelic series); with NKX3-2 [2], 10.6 upbm affinity estimate (log intensity, higher = more binding, comparable within an allelic series).

For CCCGAATC, the binding signal in the assay with NKX3-2 [1] is 10.4 upbm affinity estimate (log intensity, higher = more binding, comparable within an allelic series); with NKX3-2 [2], 10.4 upbm affinity estimate (log intensity, higher = more binding, comparable within an allelic series).

As for CCACTCAG, the binding signal in the assay with NKX3-2 [1] was 12.6 upbm affinity estimate (log intensity, higher = more binding, comparable within an allelic series); in the assay with NKX3-2 [2], 12.7 upbm affinity estimate (log intensity, higher = more binding, comparable within an allelic series).

As for AGACCACT, the binding signal was 12 upbm affinity estimate (log intensity, higher = more binding, comparable within an allelic series) in the assay with NKX3-2 [1] and 12.1 upbm affinity estimate (log intensity, higher = more binding, comparable within an allelic series) with NKX3-2 [2].

Consider CTCTTGCC, for which the binding signal is 11.4 upbm affinity estimate (log intensity, higher = more binding, comparable within an allelic series) with NKX3-2 [1] and 11.5 upbm affinity estimate (log intensity, higher = more binding, comparable within an allelic series) with NKX3-2 [2].

As to ACTTACTG, the binding signal was 11.6 upbm affinity estimate (log intensity, higher = more binding, comparable within an allelic series) with NKX3-2 [1] and 11.7 upbm affinity estimate (log intensity, higher = more binding, comparable within an allelic series) in the assay with NKX3-2 [2].

Regarding CACTCTCG, the binding signal is 11.9 upbm affinity estimate (log intensity, higher = more binding, comparable within an allelic series) with NKX3-2 [1] and 12 upbm affinity estimate (log intensity, higher = more binding, comparable within an allelic series) with NKX3-2 [2].

As for CAAGTGCG, the binding signal with NKX3-2 [1] is 12.2 upbm affinity estimate (log intensity, higher = more binding, comparable within an allelic series); with NKX3-2 [2] it was 12.3 upbm affinity estimate (log intensity, higher = more binding, comparable within an allelic series).

On to AACGTGGC, for which the binding signal with NKX3-2 [1] is 10.5 upbm affinity estimate (log intensity, higher = more binding, comparable within an allelic series); in the assay with NKX3-2 [2] it was 10.5 upbm affinity estimate (log intensity, higher = more binding, comparable within an allelic series).

As to CGGTTACC, the binding signal is 10.6 upbm affinity estimate (log intensity, higher = more binding, comparable within an allelic series) in the assay with NKX3-2 [1] and 10.5 upbm affinity estimate (log intensity, higher = more binding, comparable within an allelic series) in the assay with NKX3-2 [2].

With AATGCGGT, the binding signal is 10.7 upbm affinity estimate (log intensity, higher = more binding, comparable within an allelic series) with NKX3-2 [1] and 10.8 upbm affinity estimate (log intensity, higher = more binding, comparable within an allelic series) with NKX3-2 [2].

Take AAAGTGGC: the binding signal in the assay with NKX3-2 [1] was 12.6 upbm affinity estimate (log intensity, higher = more binding, comparable within an allelic series); in the assay with NKX3-2 [2], 12.6 upbm affinity estimate (log intensity, higher = more binding, comparable within an allelic series).

In the case of CGCTGCGA, the binding signal was 10.5 upbm affinity estimate (log intensity, higher = more binding, comparable within an allelic series) with NKX3-2 [1] and 10.5 upbm affinity estimate (log intensity, higher = more binding, comparable within an allelic series) with NKX3-2 [2].

For the sequence CGGTGAGC, the binding signal is 10.6 upbm affinity estimate (log intensity, higher = more binding, comparable within an allelic series) with NKX3-2 [1] and 10.7 upbm affinity estimate (log intensity, higher = more binding, comparable within an allelic series) in the assay with NKX3-2 [2].

For the sequence CGTGGGAA, the binding signal in the assay with NKX3-2 [1] was 10.6 upbm affinity estimate (log intensity, higher = more binding, comparable within an allelic series); with NKX3-2 [2], 10.6 upbm affinity estimate (log intensity, higher = more binding, comparable within an allelic series).

In the case of CCCCCAAA, the binding signal with NKX3-2 [1] is 10.7 upbm affinity estimate (log intensity, higher = more binding, comparable within an allelic series); with NKX3-2 [2], 10.7 upbm affinity estimate (log intensity, higher = more binding, comparable within an allelic series).

As to CCACTTCG, the binding signal with NKX3-2 [1] is 12.8 upbm affinity estimate (log intensity, higher = more binding, comparable within an allelic series); in the assay with NKX3-2 [2], 12.9 upbm affinity estimate (log intensity, higher = more binding, comparable within an allelic series).

Take GGCACTCA: the binding signal with NKX3-2 [1] was 12.5 upbm affinity estimate (log intensity, higher = more binding, comparable within an allelic series); in the assay with NKX3-2 [2], 12.6 upbm affinity estimate (log intensity, higher = more binding, comparable within an allelic series).

Consider ATCCGAGC, for which the binding signal with NKX3-2 [1] is 10.6 upbm affinity estimate (log intensity, higher = more binding, comparable within an allelic series); with NKX3-2 [2] it was 10.6 upbm affinity estimate (log intensity, higher = more binding, comparable within an allelic series).

For AAGTGGGA, the binding signal was 12.6 upbm affinity estimate (log intensity, higher = more binding, comparable within an allelic series) with NKX3-2 [1] and 12.6 upbm affinity estimate (log intensity, higher = more binding, comparable within an allelic series) with NKX3-2 [2].

As for CGGTTGAC, the binding signal with NKX3-2 [1] is 10.5 upbm affinity estimate (log intensity, higher = more binding, comparable within an allelic series); with NKX3-2 [2], 10.5 upbm affinity estimate (log intensity, higher = more binding, comparable within an allelic series).

In the case of GAGGCAGC, the binding signal in the assay with NKX3-2 [1] was 10.4 upbm affinity estimate (log intensity, higher = more binding, comparable within an allelic series); with NKX3-2 [2], 10.4 upbm affinity estimate (log intensity, higher = more binding, comparable within an allelic series).

As for GAAGTGTC, the binding signal in the assay with NKX3-2 [1] is 12.2 upbm affinity estimate (log intensity, higher = more binding, comparable within an allelic series); with NKX3-2 [2], 12.3 upbm affinity estimate (log intensity, higher = more binding, comparable within an allelic series).

Consider CTGCCGCA, for which the binding signal with NKX3-2 [1] was 10.7 upbm affinity estimate (log intensity, higher = more binding, comparable within an allelic series); in the assay with NKX3-2 [2] it was 10.6 upbm affinity estimate (log intensity, higher = more binding, comparable within an allelic series).

Take GCCCTCAA: the binding signal was 11.6 upbm affinity estimate (log intensity, higher = more binding, comparable within an allelic series) with NKX3-2 [1] and 11.7 upbm affinity estimate (log intensity, higher = more binding, comparable within an allelic series) in the assay with NKX3-2 [2].

Consider GCCCCCGA, for which the binding signal in the assay with NKX3-2 [1] is 10.4 upbm affinity estimate (log intensity, higher = more binding, comparable within an allelic series); with NKX3-2 [2] it was 10.4 upbm affinity estimate (log intensity, higher = more binding, comparable within an allelic series).

As to GCTAAGAC, in the assay with CRX, the binding signal is 10.2 upbm affinity estimate (log intensity, higher = more binding, comparable within an allelic series).

Take ATTAAGAC: the binding signal with CRX was 11 upbm affinity estimate (log intensity, higher = more binding, comparable within an allelic series).

Regarding GTCAACAA, the binding signal with ALX1 was 7.43 upbm affinity estimate (log intensity, higher = more binding, comparable within an allelic series).

For CCATTAGA, the binding signal with HOXA4 was 10.6 upbm affinity estimate (log intensity, higher = more binding, comparable within an allelic series).

Consider CTATATTA, for which the binding signal with ALX3 was 8.73 upbm affinity estimate (log intensity, higher = more binding, comparable within an allelic series).

For GACACTAA, the binding signal with HOXA2 was 9.38 upbm affinity estimate (log intensity, higher = more binding, comparable within an allelic series).

With AAATACCA, the binding signal with HOXA2 was 9.01 upbm affinity estimate (log intensity, higher = more binding, comparable within an allelic series).

In the case of AATTGACC, the binding signal with NKX2-5 was 10.6 upbm affinity estimate (log intensity, higher = more binding, comparable within an allelic series).

Regarding CCCTCAAA, the binding signal with NKX3-2 [2] was 11.6 upbm affinity estimate (log intensity, higher = more binding, comparable within an allelic series).

Take GGAGAGTA: the binding signal in the assay with NKX3-2 [2] was 11.6 upbm affinity estimate (log intensity, higher = more binding, comparable within an allelic series).
